This passage reports log2 fold change results from the supplement of paper PMC10849652.

About 7,900 targets were measured; listed, in parts, are those with a hit and a random draw of the rest. About 0.6% of all pairs of compound and target were hits. Values without a mark were called inactive.

Common to all, as to assay: log2 fold change, soluble protein after heating vs DMSO (PISA); higher = thermal stabilisation; K562 cells, 10 uM, 30 min; active = over 0.2 and 3.5 SD of the protein, either way, in both replicates (recomputed)
Compound in one test: C1COCCN1CCN2C3=CC=CC=C3N=C2NC(=O)C4=CC(=CC=C4)[N+](=O)[O-] [IRAK-1-4 Inhibitor I]
An outline of the steps: (§1)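 K562 cells at 2×10^6 cells/mL were given 10 μM compound for 30 min. Aliquots then went through 3 min of heating across 48°C-58°C, were pooled, and were extracted in PBS with 0.5% NP-40 at 4°C, and the supernatant after 21,000xg for 90 min was quantified by TMTpro 16plex LC-MS/MS with channel sums equalised. Thermal stability relative to control samples, from duplicates, is given as log2 fold change.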

Compound in a further test: C=CC(=O)N1CCC[C@@H](n2nc(-c3ccc(Oc4ccccc4)cc3)c3c(N)ncnc32)C1 [ibrutinib]
An outline of the steps:
as §1

Compound in test [1]: CC(=O)c1cnc2ccc(-c3cc(Cl)c(O)c(Cl)c3)nc2c1N[C@H]1CC[C@H](CN(C)C)CC1
The method, boiled down:
as §1

Compound in another test: CC(C)(C)Cn1c(N)nc2ccc(-c3[nH]c(C(C)(C)C)nc3-c3ccc(F)cc3)nc21 [ralimetinib]
An outline of the steps:
as §1

Compound in test [2]: CC(C)(O)CC(=O)NCCn1ccc2ncnc(Nc3ccc(Oc4cccc(C(F)(F)F)c4)c(Cl)c3)c21
An outline of the steps:
as §1

Compound in test [3]: CC(C)C1=C2N=C(C=C(N2N=C1)NCC3=CC=CC=C3)NCCCCCCN
An outline of the steps: as §1

Compound in test [4]: CC(C)C[C@@H](C=O)NC(=O)[C@H](CC(C)C)NC(=O)[C@H](CC(C)C)NC(=O)OCc1ccccc1
An outline of the steps:
as §1

Compound in the next test: CC(C)N(C[C@H]1O[C@@H](n2cnc3c(N)ncnc32)[C@H](O)[C@@H]1O)[C@H]1C[C@@H](CCc2nc3cc(C(C)(C)C)ccc3[nH]2)C1 [pinometostat]
The method, boiled down:
as §1

Compound in test [5]: CC1=C(C(CC(=O)N1)C2=CC=C(C=C2)C(F)(F)F)C(=O)NC3=C(C=C4C(=C3)C=NN4)F
An outline of the steps: as §1

Compound in test [6]: CC1=C(C2=C(C=C1)C(=O)C3=CC=CC=C3N2CCCN)C
An outline of the steps:
as §1

Compound in test [7]: CC1=C(C=C(C=C1)NC(=O)C2=CC(=CC=C2)C(C)(C)C#N)NC3=CC4=C(C=C3)N=CN(C4=O)C
An outline of the steps: as §1

Compound in test [8]: CC1=C(C=C(C=C1)NC(=O)C2=CC(=CC=C2)N(C)C)NC(=O)C3=CC=C(C=C3)O
The method, boiled down: as §1

Compound in test [9]: CC1=CC=C(C=C1)SC2=C3C=C(SC3=CN=C2)C(=O)N
The method, boiled down:
as §1

Compound in test [10]: CC1=NC(=CC=C1)C2=C(N=C(N2)C(C)(C)C)C3=CC4=NC=CN=C4C=C3
An outline of the steps:
as §1

Compound in a further test: CCCCN(Cc1ccc(C(=O)NO)cc1)C(=O)Nc1ccccc1 [Nexturastat A]
An outline of the steps:
as §1

Compound in another test: CCCS(=O)(=O)Nc1ccc(F)c(C(=O)c2c[nH]c3ncc(-c4ccc(Cl)cc4)cc23)c1F [vemurafenib]
An outline of the steps: as §1

Compound in test [11]: CCCS(=O)(=O)Nc1ccc(F)c(C(=O)c2c[nH]c3ncc(Cl)cc23)c1F
An outline of the steps: as §1

Compound in test [12]: CCCc1cc(C)[nH]c(=O)c1CNC(=O)c1cc(-c2ccnc(N3CCN(C)CC3)c2)cc2c1cnn2C(C)C
The method, boiled down: as §1

Compound in another test: CCN(CC)Cc1ccc2cc(COC(=O)Nc3ccc(C(=O)NO)cc3)ccc2c1 [givinostat]
The method, boiled down:
as §1

Compound in a further test: CCN(CCCOc1ccc2c(Nc3cc(CC(=O)Nc4cccc(F)c4)[nH]n3)ncnc2c1)CCOP(=O)(O)O [barasertib]
The method, boiled down: as §1

UniProt Q9BZI7, sequence (Q9BZI7 whole entry, looked up): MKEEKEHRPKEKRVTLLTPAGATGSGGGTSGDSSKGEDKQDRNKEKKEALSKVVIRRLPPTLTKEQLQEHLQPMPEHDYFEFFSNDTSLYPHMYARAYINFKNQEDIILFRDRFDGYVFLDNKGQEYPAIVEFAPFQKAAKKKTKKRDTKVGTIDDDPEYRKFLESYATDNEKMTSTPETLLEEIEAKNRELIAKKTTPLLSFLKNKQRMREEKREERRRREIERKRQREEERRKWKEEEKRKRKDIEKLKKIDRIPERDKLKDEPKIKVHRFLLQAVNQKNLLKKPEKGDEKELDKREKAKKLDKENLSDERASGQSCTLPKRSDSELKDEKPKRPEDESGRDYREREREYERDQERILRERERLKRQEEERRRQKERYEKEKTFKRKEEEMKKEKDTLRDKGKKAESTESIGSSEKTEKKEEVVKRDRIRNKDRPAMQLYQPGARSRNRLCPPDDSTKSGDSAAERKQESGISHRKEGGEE
UniProt Q6BDS2, sequence (Q6BDS2 whole entry, looked up): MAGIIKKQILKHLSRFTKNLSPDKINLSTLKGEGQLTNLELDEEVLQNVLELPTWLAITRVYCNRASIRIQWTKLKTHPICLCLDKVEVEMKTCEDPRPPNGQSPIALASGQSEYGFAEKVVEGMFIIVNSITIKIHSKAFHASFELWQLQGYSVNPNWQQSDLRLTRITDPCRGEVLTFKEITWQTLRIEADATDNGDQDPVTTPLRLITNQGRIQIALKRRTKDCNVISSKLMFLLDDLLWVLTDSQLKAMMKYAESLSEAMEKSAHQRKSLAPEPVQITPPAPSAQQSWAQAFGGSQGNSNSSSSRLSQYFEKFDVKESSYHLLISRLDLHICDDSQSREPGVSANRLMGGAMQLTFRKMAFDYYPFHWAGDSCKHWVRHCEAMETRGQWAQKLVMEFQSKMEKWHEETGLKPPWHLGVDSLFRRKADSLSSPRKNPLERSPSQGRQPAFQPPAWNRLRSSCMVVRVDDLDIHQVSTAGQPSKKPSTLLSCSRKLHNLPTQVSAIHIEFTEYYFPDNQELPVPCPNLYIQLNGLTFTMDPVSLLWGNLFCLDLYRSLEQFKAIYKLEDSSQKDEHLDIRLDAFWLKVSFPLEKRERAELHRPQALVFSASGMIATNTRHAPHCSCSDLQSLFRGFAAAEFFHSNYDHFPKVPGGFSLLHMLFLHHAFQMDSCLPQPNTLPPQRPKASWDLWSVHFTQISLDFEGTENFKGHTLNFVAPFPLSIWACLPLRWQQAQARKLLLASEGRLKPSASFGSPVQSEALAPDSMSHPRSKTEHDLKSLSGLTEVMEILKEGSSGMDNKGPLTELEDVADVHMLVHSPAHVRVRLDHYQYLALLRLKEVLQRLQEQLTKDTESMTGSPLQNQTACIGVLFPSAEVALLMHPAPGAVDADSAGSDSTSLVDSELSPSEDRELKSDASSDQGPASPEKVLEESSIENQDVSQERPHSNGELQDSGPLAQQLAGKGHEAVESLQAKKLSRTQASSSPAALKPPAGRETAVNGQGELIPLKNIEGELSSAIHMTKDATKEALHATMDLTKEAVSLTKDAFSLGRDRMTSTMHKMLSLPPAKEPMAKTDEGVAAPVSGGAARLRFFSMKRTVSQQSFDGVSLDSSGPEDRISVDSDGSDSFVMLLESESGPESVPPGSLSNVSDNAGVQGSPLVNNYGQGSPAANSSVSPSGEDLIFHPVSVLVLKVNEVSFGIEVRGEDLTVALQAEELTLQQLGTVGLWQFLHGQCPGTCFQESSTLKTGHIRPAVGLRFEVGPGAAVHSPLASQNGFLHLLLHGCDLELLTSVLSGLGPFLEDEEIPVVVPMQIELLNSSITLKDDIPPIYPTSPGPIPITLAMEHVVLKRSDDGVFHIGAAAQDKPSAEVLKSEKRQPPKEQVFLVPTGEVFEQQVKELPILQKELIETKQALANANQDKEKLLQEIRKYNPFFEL
UniProt Q92973, sequence (Q92973 whole entry, looked up): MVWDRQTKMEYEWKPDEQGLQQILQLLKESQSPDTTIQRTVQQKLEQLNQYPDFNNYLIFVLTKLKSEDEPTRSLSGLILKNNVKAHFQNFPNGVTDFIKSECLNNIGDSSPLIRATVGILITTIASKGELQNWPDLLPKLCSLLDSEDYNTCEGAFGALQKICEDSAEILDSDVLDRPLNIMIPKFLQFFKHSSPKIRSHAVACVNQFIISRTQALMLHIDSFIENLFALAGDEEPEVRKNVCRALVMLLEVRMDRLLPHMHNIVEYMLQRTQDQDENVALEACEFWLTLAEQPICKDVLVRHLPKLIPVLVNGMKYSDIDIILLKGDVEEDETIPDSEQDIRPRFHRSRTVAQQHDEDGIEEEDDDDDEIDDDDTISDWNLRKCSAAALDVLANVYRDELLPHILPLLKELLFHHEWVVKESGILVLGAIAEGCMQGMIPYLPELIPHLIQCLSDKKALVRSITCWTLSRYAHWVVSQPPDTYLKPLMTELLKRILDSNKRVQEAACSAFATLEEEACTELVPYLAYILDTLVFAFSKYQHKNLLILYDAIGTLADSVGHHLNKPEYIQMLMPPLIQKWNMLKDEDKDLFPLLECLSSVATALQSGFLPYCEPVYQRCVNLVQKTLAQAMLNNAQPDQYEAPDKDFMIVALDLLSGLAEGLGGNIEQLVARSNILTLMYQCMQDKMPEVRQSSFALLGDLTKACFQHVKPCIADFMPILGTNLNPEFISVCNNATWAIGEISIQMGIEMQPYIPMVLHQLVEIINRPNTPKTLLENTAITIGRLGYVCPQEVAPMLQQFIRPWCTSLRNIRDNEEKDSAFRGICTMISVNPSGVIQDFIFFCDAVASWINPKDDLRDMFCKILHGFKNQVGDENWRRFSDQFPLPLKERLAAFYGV
UniProt Q6NXR4, sequence (Q6NXR4 whole entry, looked up): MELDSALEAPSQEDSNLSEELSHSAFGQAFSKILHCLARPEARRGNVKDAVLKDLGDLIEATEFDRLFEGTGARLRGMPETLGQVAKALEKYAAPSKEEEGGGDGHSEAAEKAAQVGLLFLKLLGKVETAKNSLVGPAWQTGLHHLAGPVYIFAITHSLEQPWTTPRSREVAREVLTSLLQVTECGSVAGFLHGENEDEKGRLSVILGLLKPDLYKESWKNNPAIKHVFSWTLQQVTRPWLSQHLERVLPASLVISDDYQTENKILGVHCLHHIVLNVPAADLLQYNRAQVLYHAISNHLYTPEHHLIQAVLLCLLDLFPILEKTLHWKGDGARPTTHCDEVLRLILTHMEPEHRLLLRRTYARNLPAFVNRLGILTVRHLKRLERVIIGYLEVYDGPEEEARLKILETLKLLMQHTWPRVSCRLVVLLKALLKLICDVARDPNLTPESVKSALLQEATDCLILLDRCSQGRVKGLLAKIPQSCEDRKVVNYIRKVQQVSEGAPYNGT
UniProt Q7Z3J2, sequence (Q7Z3J2 whole entry, looked up): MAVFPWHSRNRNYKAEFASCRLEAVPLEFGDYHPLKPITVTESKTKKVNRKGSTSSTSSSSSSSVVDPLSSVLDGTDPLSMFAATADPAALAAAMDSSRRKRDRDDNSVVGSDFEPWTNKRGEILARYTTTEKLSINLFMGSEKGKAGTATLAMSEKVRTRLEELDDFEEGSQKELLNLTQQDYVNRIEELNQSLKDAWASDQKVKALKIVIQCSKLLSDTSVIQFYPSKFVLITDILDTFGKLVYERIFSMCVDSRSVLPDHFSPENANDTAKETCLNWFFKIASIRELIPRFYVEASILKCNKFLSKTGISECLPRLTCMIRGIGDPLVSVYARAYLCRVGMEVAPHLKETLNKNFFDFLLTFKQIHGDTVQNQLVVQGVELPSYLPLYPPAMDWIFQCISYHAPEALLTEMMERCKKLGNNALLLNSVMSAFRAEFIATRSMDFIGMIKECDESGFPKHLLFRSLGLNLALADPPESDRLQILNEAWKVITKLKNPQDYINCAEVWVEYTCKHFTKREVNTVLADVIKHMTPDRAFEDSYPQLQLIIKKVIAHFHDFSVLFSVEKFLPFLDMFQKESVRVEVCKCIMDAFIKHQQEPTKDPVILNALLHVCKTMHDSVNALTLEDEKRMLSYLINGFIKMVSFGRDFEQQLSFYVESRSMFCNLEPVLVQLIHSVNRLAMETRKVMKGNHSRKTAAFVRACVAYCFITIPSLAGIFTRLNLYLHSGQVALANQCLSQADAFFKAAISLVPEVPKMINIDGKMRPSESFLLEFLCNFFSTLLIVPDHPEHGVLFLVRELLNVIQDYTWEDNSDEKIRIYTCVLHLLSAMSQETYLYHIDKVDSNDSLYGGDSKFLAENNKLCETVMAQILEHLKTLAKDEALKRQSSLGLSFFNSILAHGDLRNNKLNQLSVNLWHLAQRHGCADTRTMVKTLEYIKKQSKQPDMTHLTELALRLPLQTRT
UniProt P07951, sequence (P07951 whole entry, looked up): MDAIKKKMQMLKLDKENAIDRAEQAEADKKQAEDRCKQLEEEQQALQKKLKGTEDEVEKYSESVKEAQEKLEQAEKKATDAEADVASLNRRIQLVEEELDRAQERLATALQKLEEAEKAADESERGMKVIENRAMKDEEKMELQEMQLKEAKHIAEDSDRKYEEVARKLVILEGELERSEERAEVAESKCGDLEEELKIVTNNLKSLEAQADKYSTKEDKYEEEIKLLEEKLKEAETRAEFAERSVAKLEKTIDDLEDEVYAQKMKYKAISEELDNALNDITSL

With VPS35L (UniProt Q7Z3J2), the log2 fold change with IRAK-1-4 Inhibitor I was -0.012; in the test with ibrutinib it was -0.006; in [1] it was -0.028; in the test with ralimetinib, 0.05; in [2], -0.097; in test [3], -0.046. Moreover, the log2 fold change is 0.036 in test [4]; 0.043 with pinometostat; -0.013 in test [5]; 0.024 in [6]; 0.024 in [7]; -0.031 in [8]. The log2 fold change in [9] is -0.052; in test [10], -0.022; with Nexturastat A it was 0.05; in the test with vemurafenib, 0.003; in test [11], 0.049; in test [12], 0.086. The figures for the log2 fold change with givinostat and in the test with barasertib were 0.03 and 0.07, respectively.
For TPM2 (UniProt P07951), the log2 fold change with IRAK-1-4 Inhibitor I was 0.013; with ibrutinib it was -0.018; in [1] it was 0.027; with ralimetinib, 0.059; in [2] it was -0.053; in test [3], 0.037. Besides, the log2 fold change is -0.163 in test [4]; -0.1 in the test with pinometostat; 0.079 in test [5]; -0.103 in test [6]; 0.048 in test [7]; -0.019 in test [8]. Moreover, the log2 fold change in [9] is -0.047; in test [10], 0.212; with Nexturastat A it was -0.138; with vemurafenib it was 0.03; in test [11] it was 0.001; in test [12], 0.405. For the same target, the log2 fold change in the test with givinostat is -0.011; with barasertib it was 0.04.
Turning to TNPO1 (UniProt Q92973), the log2 fold change in the test with IRAK-1-4 Inhibitor I was 0.01; in the test with ibrutinib, 0.001; in [1], 0.043; with ralimetinib, -0.01; in [2], -0.029; in test [3] it was -0.193. For the same target, the log2 fold change is -0.011 in test [4]; -0.006 with pinometostat; 0.032 in test [5]; -0.231 (active) in test [6]; 0.041 in test [7]; 0 in [8]. Moreover, the log2 fold change in test [9] was 0.037; in [10], 0; with Nexturastat A, -0.017; with vemurafenib, 0.015; in [11] it was 0.064; in [12], -0.009. For the same target, the log2 fold change with givinostat was 0.015; with barasertib, -0.005.
As for TTI2 (UniProt Q6NXR4), the log2 fold change is -0.032 with IRAK-1-4 Inhibitor I; -0.006 with ibrutinib; 0.005 in test [1]; 0.033 with ralimetinib; -0.196 in [2]; -0.079 in test [3]. In addition, the log2 fold change is 0.032 in test [4]; 0.016 with pinometostat; -0.044 in test [5]; 0.033 in test [6]; 0.021 in [7]; -0.039 in test [8]. Also, the log2 fold change was 0.024 in test [9]; 0.023 in test [10]; 0.113 with Nexturastat A; 0.047 with vemurafenib; 0.06 in test [11]; -0.018 in test [12]. Also, the log2 fold change with givinostat is 0.135; with barasertib it was -0.028.
Consider UPF3B (UniProt Q9BZI7), for which the log2 fold change in the test with IRAK-1-4 Inhibitor I is -0.099; in the test with ibrutinib, 0.158; in [1] it was 0.265; in the test with ralimetinib, 0.27; in test [2], 0.057; in [3], -0.02. Moreover, the log2 fold change in test [4] was 0.19; in the test with pinometostat, 0.394; in [5], -0.002; in [6], -0.183; in test [7] it was -0.047; in test [8] it was -0.004. Further, the log2 fold change in [9] is 0; in [10], -0.053; in the test with Nexturastat A, 0.29; with vemurafenib it was -0.108; in [11], -0.069; in test [12], 0.139. Besides, the log2 fold change in the test with givinostat is 0.03; with barasertib it was -0.058.
Regarding UHRF1BP1 (UniProt Q6BDS2), the log2 fold change was 0.007 with IRAK-1-4 Inhibitor I; 0.023 with ibrutinib; -0.034 in test [1]; -0.067 in the test with ralimetinib; 0.097 in test [2]; 0.258 (active) in test [3]. In addition, the log2 fold change in test [4] was 0.03; in the test with pinometostat it was 0.006; in [5] it was 0.001; in [6] it was 0.029; in test [7], -0.068; in [8], -0.039. Also, the log2 fold change was -0.012 in test [9]; -0.011 in test [10]; 0.043 in the test with Nexturastat A; -0.035 with vemurafenib; -0.043 in test [11]; -0.022 in test [12]. Besides, the figures for the log2 fold change with givinostat and with barasertib were -0.012 and -0.009, respectively.
